# Experimental data reported in PubChem BioAssay AID1347076 (National Center for Advancing Translational Sciences (NCATS), 2019).
# About 13,000 (3.2%) of roughly 400,000 compounds were called active. Another 18% or so got no clear call; they are omitted. Many of the other results were omitted from the sample, so actives are more common in it than they were. Values without a mark were called inactive. Calls follow the shape of the dose curve; as a rule, active = well fitted cell-killing curve with a large enough effect; inconclusive = small, poorly fitted or top-dose-only effect, or effect the other way; inactive = flat fitted curve, though single readings scatter.
# Assay: qHTS assay for MDR1-selective chemotherapeutics: Primary screen using the drug-selected MDR subline cells KB-V1; also: nearly all actives have a fitted effect of over 60% in size
# Settings: KB-V1 MDR cells viability, CellTiter-Glo, 72 h; series mostly up to 46.1 µM; activity change, negative = cytotoxicity: at the top concentration
# How it was run: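 qHTS viability screen in drug-selected KB-V1 MDR cells: 72 h compound treatment at 37 degrees C, ATP luminescence end point.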
# % is scaled to controls: 0 for no effect and ±100 for the full control effect; potency is read from the fitted curve at half-maximal effect.
SMILES,"activity change, negative = cytotoxicity [%]",Potency
Cc1nn(Cc2ccc(Cl)cc2)c(Cl)c1/C=N/NC(=O)c1cccnc1,1.6,–
O=S1(=O)N=C(Oc2cccc(Br)c2)c2ccccc21,5.35,–
Cc1cc(OCCCN2CCN(Cc3ccccc3)CC2)ccc1[N+](=O)[O-],-9.82,–
Cc1cccc(NC(=O)c2ccc([N+](=O)[O-])o2)c1,–,18.4 µM (active)
CCOC(=O)[C@]12CCC=C1N(Cc1ccccc1)C(=O)[C@H](CC(=O)N1CCCC1)C2,-9.13,–
O=C(CN1CCN(S(=O)(=O)c2ccc(Cl)s2)CC1)N1CCCCC1,0,–
CN1CCN(C(CNC(=O)c2ccccc2F)c2ccc3c(c2)OCO3)CC1 (stereo not given),-3.27,–
Cc1cc(C(=O)CSc2nc(N)cc(=O)[nH]2)c(C)n1Cc1ccco1,-15.7,–
CC(C)(C)N1C(=O)c2c(C(=O)OCc3ccccc3)[nH]c(-c3ccccc3)c2C1=O,0.678,–
CCn1c(SCC(=O)Nc2ccc(C)cc2)nc2nc3c(cc2c1=O)CCCC3,–,0.651 µM (active)
COc1ccc(S(=O)(=O)N2CCC(C(=O)NCCC(=O)Nc3ccccc3OC)CC2)cc1,6.15,–
CNC(=S)NNC(=O)c1sccc1OCc1ccccc1,-21.8,–
C=CCSc1nc(Cc2ccc(Cl)cc2)nc2ccccc12,–,16.4 µM (active)
O=C(NCc1ccco1)c1ccc(Cn2c(=O)c3sccc3n(Cc3ccc(F)cc3)c2=O)cc1,-10.9,–
CC1=C(C(=O)N2CCOCC2)CC(CC(=O)NCc2cccs2)C(=O)N1CCCN1CCCC1=O (stereo not given),-2.21,–
CCCCCNC(=O)c1cccnc1SCC(=O)Nc1ccccc1OC,–,6.51 µM (active)
O=C1c2ccccc2NC(c2ccc(-c3cccc(Cl)c3)o2)N1O (stereo not given),–,4.61 µM (active)
Cc1ccc(OCCSc2nc3ccc(NC(=O)COc4ccc(C)cc4)cc3s2)cc1,19.9,–
Cn1c(=O)n(C)c2cc(/C=N/NC(=O)c3cccc(Br)c3)ccc21,-0.491,–
Clc1cccc[n+]1CCCC[n+]1ccccc1Cl,-0.735,–
CCc1nc2ccccc2c(C(=O)NCc2ccc(OC)cc2)c1C,10.2,–
CCN(CC)C(=O)C1CCCN(Cc2cccc(Cl)c2)C1 (stereo not given),-18.5,–
COCc1cccc(-c2csc(C(O)c3ccc(F)cc3)n2)c1 (stereo not given),2.22,–
Cc1ccc(CC(=O)Nc2ccc(S(=O)(=O)N3CCOCC3)cc2)cc1C,-19.5,–
Cc1nnc(NC(=O)CSc2nc(C3CCCCC3)nc3ccccc23)s1,-17.9,–
